# Test results from ChEMBL document CHEMBL4888484, “Replenishing the malaria drug discovery pipeline: Screening and hit evaluation of the MMV Hit Generation Library 1 (HGL1) against asexual blood stage Plasmodium falciparum ,using a nano luciferase reporter read-out” (2022).
# The whole screen tested about 4,800 compounds, of which about 410 (8.5%) showed an effect of 50% or more. Many of the other results were omitted from the sample, so strong results are more common in it than they were.
# Tested on: Plasmodium falciparum
# Assay: Confirmatory screen in NF54 pLDH assay, in single point, at 2uM, 72h
# Format: functional, Erythrocyte
# Details: timepoint 72 hour
row,Structure (SMILES),% Inhibition
1,Cc1cc(S(=O)(=O)NC[C@H]2CCCCN2)sc1C,-6%
2,CCN1c2cc(C(=O)N3CCCCC3)ccc2C(=O)N2CCCCC[C@H]21,6%
3,COc1ccccc1C1CC1c1nc(CC(=O)NC2CCCC2)no1 (stereo unspecified),-5%
4,O=C(N[C@H]1CC12CC2)c1ccncc1F,-22%
5,CCCCCNC(=O)NCc1ncoc1C,4%
6,CC(C)N(CCS(C)(=O)=O)C(=O)NCc1ccco1,10%
7,COc1ccc(Nc2ncc(Cc3ccccc3C)s2)cc1,4%
8,CCCC[C@H](CC)C(=O)Nc1c(C)cccc1CC,-8%
9,COc1ccc(NC(=O)c2cc(C3CC3)nc3onc(C4CC4)c23)cc1Cl,-4%
10,CCN(CCN(C)C)C(=O)c1cccc(-c2ccc3nccc(N)c3c2)c1,96%
11,CN1C(=O)N(c2cc(Cl)cc(Cl)c2)C(=O)[C@]12CN(c1ccc(C(=O)O)cn1)C[C@H]2c1ccc(C#N)cc1,15%
12,Oc1ccc2cc(CN3CCC[C@H](CN4CCCC4)C3)ccc2c1,97%
13,Cc1cc(NC(=O)C(=O)NC2CC(C)CC(C)(C)C2)n(-c2nc3c(c(=O)[nH]2)CCC3)n1 (stereo unspecified),84%
14,O=C1C[C@@H](c2cccc(Br)c2)c2c(O)nc(N3CCOCC3)nc2N1,-7%
15,C[C@H](N)c1ccc(Nc2ncc3cc(-c4ccncc4)ccc3n2)cc1,101%
16,Cc1ccc(C)c(NC(=O)N2CC(n3cnnc3-c3ccccc3)C2)c1,0%
17,Cc1cc(C)cc(NC(=O)Cc2nc(C)c(C(=O)NCc3ccccc3)s2)c1,5%
18,Cc1ccc(-c2ccnc3c(C(=O)N4CCOCC4)cnn23)cc1C,2%
19,CC(C)c1ccc2ncnc(N[C@H]3CCc4[nH]cnc4C3)c2c1,101%
20,CC(=O)Nc1ccc(-c2cn3c4ccccc4ccc3[n+]2C)cc1,67%
21,CCOC(=O)c1ncn(C2CCN(C(=O)c3cccc(Cn4ccnc4)c3)CC2)c1N,5%
22,N[C@H]1C[C@@H](c2cc(N3CCN(C4CCCCC4)CC3)nc(N3CCCC3)n2)C1,50%

row,Structure (SMILES),% Inhibition
1,O=C(N[C@@H](N1CCCC1)C(Cl)(Cl)Cl)c1ccc(Cl)cc1,-13%
2,Cc1cc(C)n(-c2nc(Nc3ccc(Cl)cc3)nc(Nc3ccc(Cl)cc3)n2)n1,87%
3,Cc1cccn2cc(CN(C)[C@H](c3ccccn3)C3CC3)nc12,4%
4,CCC(C)(C)C(=O)N1CCC[C@@H]1CCc1ncc(C)n1C(C)C,14%
5,Oc1ccc2ncccc2c1[C@@H](Nc1ccccn1)c1cccc(Br)c1,77%
6,CC1(C)Oc2ccc(NC(=O)COc3ccccc3)cc2NC1=O,12%
7,O=S1(=O)c2ccccc2N=NN1Cc1ccc(Cl)cc1,-19%
8,Cc1nnc(N2CC[C@H](c3nnc[nH]3)C2)s1,4%
9,CCN(C[C@H](C)C#N)C(=O)C(=O)Nc1ccc(F)cc1Cl,13%
10,Cc1ccccc1[C@H]1CCN(c2ccc(NC(=O)c3ccc(Cl)cc3)c(C(=O)O)c2)C1,-17%
11,CC(C)C[C@@H]1N[C@H](C(=O)NCCN(C)C)Cc2c[nH]c3cccc1c23,-19%
12,COc1cccc(CNC(C)(C)C)c1OCC(=O)NC(C)(C)C,-4%
13,OCCNCc1c(Cl)cccc1Cl,4%
14,O=C(Cn1nc(C2CC2)nc1C1CC1)N1CCOCC1,11%
15,Cc1n[nH]c(C)c1NC(=O)CN1CC(C)OC(C)C1 (stereo unspecified),-7%
16,Cc1cnc([C@H](C)NC(=O)c2conc2C(C)(C)N)s1,9%
17,CC(=O)Nc1cccc(NC(=O)[C@H]2CC[C@H](Cn3c(O)nc4ccccc4c3=O)CC2)c1,5%
18,O=C(C[C@H]1CCC(=O)N(Cc2ccccc2)CC1)NC1CCN(Cc2ccccc2)CC1,6%
19,Cc1ccc(NC(=O)CC(=O)O)c(C)c1,-5%
20,CCOC(=O)C(C)NC(=O)C(C)NC(=O)c1ccc(F)c(C#N)c1 (stereo unspecified),7%
21,CCn1c(=O)c(N2CCC(C(=O)N3CCN(c4ccccc4F)CC3)CC2)nc2cccnc21,-9%
22,COc1ccc(CCN[C@@H]2c3ccccc3C(=O)N2C2CCCCC2)cc1OC,10%

row,Structure (SMILES),% Inhibition
1,Cn1ccnc(N[C@@H](COc2ccccc2F)c2ccccc2)c1=O,3%
2,Oc1ccc(-c2nnc(-c3ccc(O)cc3)nn2)cc1,22%
3,COc1ccc2c(c1)CN(C(=O)C1CC3CCC1C3)CC2 (stereo unspecified),11%
4,CNC(=NCC(C)(C)c1ccc(OC)cc1)NC,7%
5,C(=C\c1cc(/C=C/c2ccccc2)n2nnnc2n1)/c1ccccc1,5%
6,Cn1cc(Cl)c(C(=O)Nc2cccc(S(=O)(=O)N3CCOCC3)c2)n1,13%
7,C[C@@H](C(=O)NCCN1CCCCC1)N1C(=O)COc2ccc(C(=O)COc3ccccc3Cl)cc21,-20%
8,Brc1cc(Br)c2nc(-c3ccc(C4CCCCC4)cc3)ccc2c1,12%
9,CCc1ccc(NC(=O)c2c(C)sc3ncnc(N4CCCCC4)c23)cc1,12%
10,Cc1ccccc1-c1cc2c(N3CCN(C4CCCCC4)CC3)nccn2n1,4%
11,Cc1cccc(-c2nc(C[N+]3(Cc4nc(-c5cccc(C)c5)oc4C)CCCC3)c(C)o2)c1,55%
12,COc1cc(CNCCN2CCOCC2)ccc1OCc1cccc(C)c1,7%
13,COc1ccc(C2=NC3(CCN(Cc4ccccc4)CC3)N[C@H](c3cc(Cl)ccc3O)C2)cc1,9%
14,CC(C)(C)NC(=O)c1ncc(Br)cc1Br,5%
15,O=C(NC(Cn1ccccc1=O)c1ccccc1)C1CCOC1 (stereo unspecified),7%
16,Cc1ccc(-c2csc(NC(=O)c3cccc(C(=O)Nc4nc(-c5ccc(C)cc5C)cs4)n3)n2)c(C)c1,-7%
17,C[C@H](Oc1ccc(F)cc1)C(=O)N1CCC(c2nc3cc(Cl)ccc3s2)CC1,-1%
18,O=C1NCCC[C@@H]1Nc1ccc(C(F)(F)F)nn1,2%
19,O=C(NC1CCCC1)N1CCN(c2nc3cccnc3n(Cc3ccccc3)c2=O)CC1,8%
20,CC(C1Cc2ccccc2O1)N(C)Cc1nccn1S(=O)(=O)N(C)C (stereo unspecified),-8%
21,COc1cc(Br)cc(C#N)c1O,9%
22,Cc1ccc(S(=O)(=O)N2CCN(C(=O)c3cc(C4CC4)nc4c3c(C)nn4C(C)C)CC2)cc1,13%

row,Structure (SMILES),% Inhibition
1,CCc1ccc(C(=O)Nc2cnc(-n3ccnc3)nc2)cc1,29%
2,OC(CNC1CCCNc2ccccc21)c1ccc(Cl)s1 (stereo unspecified),51%
3,O=C(Nc1cc(-c2onc3c2CCCC3)cc(C(F)(F)F)c1)c1cncc(Br)c1,95%
4,CCOc1c(CNCCN(C)C)cc(Br)cc1OC,3%
5,OC[C@H]1CCc2nnc(C(F)F)n2C1,11%
6,COc1cccc2c(=O)c3c([nH]c12)CCN(CC(=O)NCc1ccccc1Cl)C3,37%
7,NC(=O)c1ccc(C(F)(F)F)n(CC(=O)N(Cc2ccc(F)cc2)C2CCCCC2)c1=O,-6%
8,Nc1n[nH]c2c(Cl)c3nnc(-c4ccccc4)n3c(Cl)c12,13%
9,CC(=Cc1cn(C(C)(C)C)nn1)c1nc(C)c(C#N)c(=O)[nH]1,10%
10,COC(=O)c1nc(NC(=O)C2(C)CCCC2)sc1C(C)C,-9%
11,Cc1nn(Cc2cccc(F)c2)c(C)c1NC(=O)c1cccc(COc2ccc(Br)cc2)c1,16%
12,CC1(CCCCNC(=O)N2CC[C@H](S(C)(=O)=O)C2)OCCO1,6%
13,O=C1CCC[C@H](O)N1Cc1ccc(F)cc1,8%
14,O=C1NC2(CCCC2)Nc2ccccc21,2%
15,Cc1cc(C(=O)NCc2ccncc2)no1,-10%
16,CCOc1ccc2ccccc2c1C(=O)Nc1cc(C)nn1-c1nc2c(c(=O)[nH]1)CCC2,91%
17,O=C([C@@H]1CCCN1c1ncc(C(F)(F)F)cc1Cl)N1Cc2ccccc2C1,-18%
18,CC(C)COc1ccc(/C(N)=N/O)cc1,-20%
19,CCCNC(=O)Cn1nc2cc(-c3ccc(OC)cc3)nc(C)n2c1=O,-8%
20,C[C@H](Nc1nc(N2CCCCC2)nc2ccccc12)c1ccccc1,-6%
21,Cc1nc(Cn2nnc(NC(=O)c3cccc(F)c3)c2C)no1,8%
22,CCOC(=O)[C@@H]1C(=O)Nc2cc(OC)ccc21,9%

row,Structure (SMILES),% Inhibition
1,COc1cccc(S(=O)(=O)N(C)[C@H]2CCc3n[nH]c(=O)n3CC2)c1,1%
2,COc1ccccc1C(=O)NC1=NN2C(=NC(c3ccc(Cl)cc3)=C[C@H]2c2ccc(Cl)cc2)N1,92%
3,CC[C@H](O)CN1CCC(Nc2ncnc3cc(Cl)ccc23)CC1,75%
4,O=C(CN1C(=O)COc2cc(Br)ccc21)Nc1cccc2ccccc12,9%
5,COc1ccccc1C(=O)NC1=C(C)Nc2ncnn2[C@H]1c1c[nH]c2ccccc12,-5%
6,CCOc1cc(C(=O)Nc2ccc3nc4c(c(Nc5ccc(OC)c(OC)c5)c3c2)CCCC4)cc(OCC)c1OCC,103%
7,CCOC(=O)c1c(CN2CCCC2)n(C)c2cc(-c3cccnc3)c(O)c(Cn3ccnc3)c12,68%
8,CC(=O)N1CC[C@H](CC(=O)N(C)Cc2ccccc2)C1,0%
9,CC(C)c1ccc(Oc2cnn(-c3cccc(Cl)c3)c(=O)c2Nc2cccc(C(=O)NC3CC3)c2)cc1,54%
10,CCn1ncc(C(=O)n2nc(C)cc2C)c1C,10%
11,COc1ccc(CC(=O)NCCOCCO)cc1,8%
12,Cc1nnc(NC(c2cnc3ccccc3c2)[C@H]2C[C@@H](O)C2)s1 (stereo partly specified),12%
13,CCc1nnc2ccc(S(=O)(=O)N(CC#N)c3ccccc3)cn12,-16%
14,O=C(COc1ccc(Cl)cc1)N1CC(n2cnnc2C2CC2)C1,-4%
15,CC(C)c1nnc(Cn2nnc(-c3ccncn3)n2)s1,-12%
16,Cc1nccc(O[C@H]2CCCN(C(=O)CN3CCN(c4ccccc4)C3=O)C2)n1,9%
17,CN1CCC(N2CCN(Cc3ccc4cc(O)ccc4c3)CC2)CC1,92%
18,COc1ccc(NC(=O)Cn2cnc3nc(N4CCOCC4)ncc3c2=O)cc1,15%
